# Source: PubChem BioAssay
# The source made the active and inactive calls.
# Legend:
# Albumin (Bos taurus) = Albumin (Bos taurus) (UniProt P02769); experiment: bovine serum albumin binders on microarray, profiling panel, artefact control for SMM control protein annotation, biochemical, small-molecule microarray, Alexa647 label, 635/667 nm fluorescence (AID 1118); conditions: BSA-A647 binding, fluorescence 635 nm, higher = more signal;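 also: score merges 667 nm emission intensity and signal-to-noise per printed compound spot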
# [1] = small-molecule microarray binders of probe aXIP, primary screen, biochemical, NeuroSMM set, 635/667 nm fluorescence (AID 1119); conditions: higher = more signal, called active from +8 up or from −8 down;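 also: probe is the protein aXip251-270 applied at 1 µg/mL to compound-printed slides; binding of probe to printed compounds measured as 667 nm fluorescence plus signal to noise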
# [2] = small-molecule binders of probe aNOTCH3, primary screen, biochemical, small-molecule microarray, 635/667 nm fluorescence (AID 1120); conditions: higher = more signal;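 also: probe is a biotin-tagged antibody raised against NOTCH3 rather than NOTCH3 protein; score merges spot fluorescence near 667 nm with spot signal to noise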
# [3] = small-molecule binders of probe aNOTCH2, primary screen, biochemical, small-molecule microarray, 635/667 nm fluorescence (AID 1121); conditions: higher = more signal;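 also: score merges feature fluorescence read at 667 nm with its signal to noise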
# [4] = biological target: Carbonic anhydrase 2 (Homo sapiens) (UniProt P00918); experiment: CAII small-molecule binders, profiling panel, biochemical, small-molecule microarray, Alexa647-labelled CAII (AID 1122); conditions: CAII-A647 binding fluorescence, higher = more signal
# [5] = COS7 lysate on small-molecule microarray, probe aHis, 635 nm (AID 1123); conditions: COS7 cell lysate, fluorescence, higher = more signal;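 also: z-score combines 667nm fluorescence intensity with signal-to-noise per printed compound spot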
# [6] = compound binding in COS7 lysate, probe aLAP1, primary screen, cell lysate, small-molecule microarray (AID 1124); conditions: probe aLAP1, fluorescence, higher = more signal;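 also: lysate comes from COS7 cells expressing LAP1 and is applied at 0.3 µg/mL; score merges spot fluorescence near 667 nm with signal-to-noise over triplicate slides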
# Sam68 (KHDRBS1) = experiment: Sam68 small-molecule binders, primary screen, biochemical, small-molecule microarray, 635 nm fluorescence (AID 1125); conditions: small-molecule microarray binding, higher = more signal;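 also: score merges 667 nm channel intensity with signal to noise over triplicate slides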
# [7] = system: Chordin-like protein 2 (CHRDL2); experiment: CHRDL2 small-molecule binders, primary screen, biochemical, small-molecule microarray, 635 nm fluorescence (AID 1126); conditions: small-molecule microarray binding, fluorescence 635 nm; higher = more signal;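 also: printed compound slides probed with Chrdl2 protein at 4 µg/mL for 1 h at 4 C; score merges 667 nm emission intensity with signal to noise over three replicate slides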
# [8] = biological target: Concanavalin-A (Canavalia ensiformis) (UniProt P02866); experiment: ConA small-molecule binders, primary screen, artefact control for SMM control protein annotation, biochemical, small-molecule microarray, Alexa647 label, 635 nm (AID 1127); conditions: ConA-A647 binding fluorescence, higher = more signal;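 also: z combines 667 nm emission intensity with signal-to-noise across three replicate slides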
# [9] = anti-His antibody binders, primary screen, artefact control for SMM control protein annotation, biochemical, small-molecule microarray, 635 nm fluorescence (AID 1128); conditions: anti-His Alexa647 antibody binding, higher = more signal;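 also: score merges feature fluorescence with signal-to-noise for each printed compound spot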
# [10] = system: Human papillomavirus type 1a E7 protein (residues 1-88); experiment: HPV1a E7 small-molecule binders, primary screen, biochemical, small-molecule microarray, residues 1-88, 635 nm (AID 1129); conditions: small-molecule microarray binding, fluorescence 635 nm; higher = more signal
# [11] = biological target: Focal adhesion kinase 1 (Homo sapiens) (UniProt Q05397); experiment: small-molecule microarray binders of FAK, primary screen, biochemical, 635/667 nm fluorescence, BSA, DTT (AID 1130); conditions: PTK2 binding, 635 nm fluorescence, higher = more signal;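 also: composite of spot emission at 667 nm and signal to noise over triplicate slides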
# [12] = system: Fibrinogen (Alexa647-labelled); experiment: fibrinogen binders on compound microarrays, profiling panel, artefact control for SMM control-protein annotation, biochemical, small-molecule microarray, 635/667 nm fluorescence (AID 1131); conditions: fibrinogen-A647 binding fluorescence, higher = more signal;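 also: z-score merges 667 nm fluorescence with per-spot signal-to-noise over triplicate slides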
# [13] = biological target: Follistatin (Homo sapiens) (UniProt P19883); experiment: follistatin binders on small-molecule microarrays, primary screen, biochemical, small-molecule microarray, 635/667 nm fluorescence (AID 1132); conditions: FST binding, 635 nm fluorescence, higher = more signal
# [14] = biological target: Fibroblast growth factor 2 (Homo sapiens) (UniProt P09038); experiment: FGF2 binders on small-molecule microarrays, primary screen, biochemical, small-molecule microarray, 635/667 nm fluorescence (AID 1133); conditions: small-molecule microarray binding, FGF2, fluorescence 635/667; higher = more signal
# [15] = mitochondrial membrane potential change in A549 cells, profiling panel, cell-based, JC-1 fluorescence, basal, 24 h, 100 nL (AID 1138); conditions: higher = more signal;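 also: A549 lung adenocarcinoma cells under basal conditions with no added stimulus; test concentration not given here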
# Lefty1 = Lefty1 binders on small-molecule microarrays, primary screen, biochemical, small-molecule microarray, 635/667 nm fluorescence (AID 1139); conditions: small-molecule microarray binding, fluorescence 635/667; higher = more signal
# [16] = system: wheat germ agglutinin (Triticum aestivum), Alexa647-labelled; experiment: wheat germ agglutinin binders on compound microarrays, profiling panel, artefact control for SMM control-protein annotation, biochemical, small-molecule microarray, 635/667 nm fluorescence (AID 1140); conditions: WGA-A647 binding, 635 nm fluorescence, higher = more signal;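 also: score merges 667 nm feature emission with signal to noise over triplicate slides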
# [17] = biological target: Luciferin 4-monooxygenase (Photinus pyralis) (UniProt P08659); experiment: firefly luciferase enzyme inhibitors, primary screen, biochemical, luminescence, purified enzyme, 2006 set (AID 1141); conditions: SteadyGlo luminescence, 30 min, higher = more signal, called active from +8 up or from −8 down;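 also: cell-free assay with purified firefly luciferase at 100 ng per well in PBS; test concentration not given here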
# Chain of Luciferin 4-monooxygenase (Photinus pyralis) (P08659 whole entry, looked up): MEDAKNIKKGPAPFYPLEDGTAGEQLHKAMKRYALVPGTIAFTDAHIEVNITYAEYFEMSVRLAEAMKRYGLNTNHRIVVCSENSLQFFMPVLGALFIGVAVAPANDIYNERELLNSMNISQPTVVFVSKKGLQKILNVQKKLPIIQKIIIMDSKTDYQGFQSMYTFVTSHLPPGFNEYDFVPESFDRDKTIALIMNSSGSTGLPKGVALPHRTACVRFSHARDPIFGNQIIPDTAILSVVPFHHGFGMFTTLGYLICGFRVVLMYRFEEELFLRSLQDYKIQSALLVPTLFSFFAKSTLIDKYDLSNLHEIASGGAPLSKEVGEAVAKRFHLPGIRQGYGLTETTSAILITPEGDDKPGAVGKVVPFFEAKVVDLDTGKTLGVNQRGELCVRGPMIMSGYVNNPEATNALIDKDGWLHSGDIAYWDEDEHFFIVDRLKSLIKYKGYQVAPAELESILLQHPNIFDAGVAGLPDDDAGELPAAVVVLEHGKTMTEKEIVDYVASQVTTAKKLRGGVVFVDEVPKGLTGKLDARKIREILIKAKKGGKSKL
# Chain of Follistatin (Homo sapiens) (P19883 whole entry, looked up): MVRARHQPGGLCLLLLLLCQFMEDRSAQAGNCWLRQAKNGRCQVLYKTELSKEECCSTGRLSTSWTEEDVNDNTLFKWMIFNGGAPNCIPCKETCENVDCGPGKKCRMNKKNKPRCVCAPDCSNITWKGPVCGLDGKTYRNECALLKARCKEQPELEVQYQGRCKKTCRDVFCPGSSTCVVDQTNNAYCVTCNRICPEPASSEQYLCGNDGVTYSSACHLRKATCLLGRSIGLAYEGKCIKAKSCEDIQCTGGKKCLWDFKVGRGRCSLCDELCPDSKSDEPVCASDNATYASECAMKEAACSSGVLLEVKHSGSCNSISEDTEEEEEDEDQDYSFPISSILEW
# Chain of Fibroblast growth factor 2 (Homo sapiens) (P09038 whole entry, looked up): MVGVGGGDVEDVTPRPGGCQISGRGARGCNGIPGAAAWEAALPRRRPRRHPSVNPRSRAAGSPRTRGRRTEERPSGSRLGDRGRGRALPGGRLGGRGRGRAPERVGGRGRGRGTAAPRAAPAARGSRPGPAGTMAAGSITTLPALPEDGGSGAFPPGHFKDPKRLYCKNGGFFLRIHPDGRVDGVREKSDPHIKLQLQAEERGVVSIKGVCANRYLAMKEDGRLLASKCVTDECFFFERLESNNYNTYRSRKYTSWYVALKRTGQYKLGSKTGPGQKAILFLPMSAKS
# Chain of Albumin (Bos taurus) (P02769 whole entry, looked up): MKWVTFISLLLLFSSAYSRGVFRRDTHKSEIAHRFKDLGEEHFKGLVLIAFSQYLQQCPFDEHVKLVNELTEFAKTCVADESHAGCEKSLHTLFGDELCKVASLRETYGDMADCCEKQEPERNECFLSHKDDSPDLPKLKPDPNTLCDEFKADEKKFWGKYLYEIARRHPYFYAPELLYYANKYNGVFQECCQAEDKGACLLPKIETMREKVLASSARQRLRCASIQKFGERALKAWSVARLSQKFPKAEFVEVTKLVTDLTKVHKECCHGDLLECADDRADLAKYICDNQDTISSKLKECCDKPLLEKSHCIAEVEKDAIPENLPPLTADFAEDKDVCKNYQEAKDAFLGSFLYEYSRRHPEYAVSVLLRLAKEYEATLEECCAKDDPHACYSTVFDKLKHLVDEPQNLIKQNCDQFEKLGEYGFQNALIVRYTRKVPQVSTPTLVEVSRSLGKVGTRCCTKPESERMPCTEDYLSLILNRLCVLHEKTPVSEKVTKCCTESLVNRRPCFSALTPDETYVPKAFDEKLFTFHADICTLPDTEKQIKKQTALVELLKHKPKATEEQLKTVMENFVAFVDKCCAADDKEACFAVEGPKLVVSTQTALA
# Chain of Concanavalin-A (Canavalia ensiformis) (P02866 whole entry, looked up): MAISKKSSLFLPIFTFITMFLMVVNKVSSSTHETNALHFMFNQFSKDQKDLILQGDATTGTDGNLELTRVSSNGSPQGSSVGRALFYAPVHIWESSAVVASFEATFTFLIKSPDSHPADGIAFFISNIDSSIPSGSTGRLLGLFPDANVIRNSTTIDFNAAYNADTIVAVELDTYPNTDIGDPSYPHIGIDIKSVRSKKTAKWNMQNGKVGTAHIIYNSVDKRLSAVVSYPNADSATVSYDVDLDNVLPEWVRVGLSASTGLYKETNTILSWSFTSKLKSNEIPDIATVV
# Chain of Focal adhesion kinase 1 (Homo sapiens) (Q05397 whole entry, looked up): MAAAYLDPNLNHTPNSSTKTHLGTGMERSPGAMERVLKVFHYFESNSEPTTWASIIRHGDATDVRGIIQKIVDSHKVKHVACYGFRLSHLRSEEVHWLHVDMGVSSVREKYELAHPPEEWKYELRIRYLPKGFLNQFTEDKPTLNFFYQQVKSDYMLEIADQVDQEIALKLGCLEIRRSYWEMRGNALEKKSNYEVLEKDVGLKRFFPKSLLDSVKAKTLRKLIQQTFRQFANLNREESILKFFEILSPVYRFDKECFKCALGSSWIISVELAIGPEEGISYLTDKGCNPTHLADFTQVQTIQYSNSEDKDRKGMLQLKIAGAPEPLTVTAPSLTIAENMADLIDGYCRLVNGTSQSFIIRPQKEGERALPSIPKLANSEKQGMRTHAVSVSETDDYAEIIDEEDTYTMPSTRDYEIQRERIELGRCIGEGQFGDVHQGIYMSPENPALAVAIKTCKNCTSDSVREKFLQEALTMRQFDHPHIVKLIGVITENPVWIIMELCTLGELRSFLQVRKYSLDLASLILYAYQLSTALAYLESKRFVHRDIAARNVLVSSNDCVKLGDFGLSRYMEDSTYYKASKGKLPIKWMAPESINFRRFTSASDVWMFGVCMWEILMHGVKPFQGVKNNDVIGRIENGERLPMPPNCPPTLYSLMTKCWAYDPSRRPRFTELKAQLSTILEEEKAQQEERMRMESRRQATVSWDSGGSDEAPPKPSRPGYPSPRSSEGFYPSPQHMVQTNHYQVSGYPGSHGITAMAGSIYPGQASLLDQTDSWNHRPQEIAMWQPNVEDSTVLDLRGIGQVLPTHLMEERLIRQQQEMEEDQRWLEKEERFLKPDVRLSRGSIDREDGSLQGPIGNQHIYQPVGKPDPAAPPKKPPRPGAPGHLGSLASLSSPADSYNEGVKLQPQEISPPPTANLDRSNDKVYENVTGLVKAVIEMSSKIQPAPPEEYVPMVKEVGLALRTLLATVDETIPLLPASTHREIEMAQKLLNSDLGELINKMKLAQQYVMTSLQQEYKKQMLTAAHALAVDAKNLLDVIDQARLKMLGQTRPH
SMILES,composite z-score (Albumin (Bos taurus)),composite Z-score [1],composite z-score [2],composite z-score [3],composite z-score [4],composite z-score [5],composite z-score [6],composite z-score (Sam68 (KHDRBS1)),composite z-score [7],composite z-score [8],composite z-score [9],composite z-score [10],composite z-score [11],composite z-score [12],composite z-score [13],composite z-score [14],z-score [15],composite z-score (Lefty1),composite z-score [16],z-score [17]
CCCC[C@@H](O)C1=C(C)C[C@H]2C(=O)N(C)C(=O)[C@H]2[C@H]1CO,0.799,0.475 (inactive),-0.132,-0.112,0.804,0.48,-0.198,0.705,-0.0576,0.0354,0.33,-0.196,0.116,0.173,0.186,0.41,1.52,0.776,1.12,-1.41 (inactive)
O=C(N1CCCCC1)[C@@]1(Cc2ccccc2)N=C(c2ccc(OCCCO)cc2)O[C@H]1c1ccccc1,0.955,0.0926 (inactive),0.214,0.308,0.797,3,0.849,1.23,-1.34,1.11,2.02,1.07,1.42,0.124,0.622,-0.12,-0.741,-0.341,1.07,-1.52 (inactive)
COc1ccc([Si](C)(C)[C@@H]2[C@@H](CC(=O)N3CCC[C@H]3CO)O[C@]3(C(=O)N(Cc4ccc(N5CCC5=O)cc4)c4ccccc43)[C@H]2C)cc1,-0.82,0.566 (inactive),0.0026,-0.0624,0.415,1.05,-0.31,1.31,0.183,1.08,2.01,1.13,0.983,0.406,0.712,0.589,1.55,1.04,0.0389,-1.45 (inactive)
C=CCNC(=O)[C@@H]1[C@H]2C(=O)O[C@H](c3ccccc3)[C@H](c3ccccc3)N2[C@H](c2ccc(O)cc2)[C@@]12C(=O)Nc1ccc(C#Cc3ccc(OC)cc3)cc12,0.29,0.422 (inactive),0.0563,-0.0451,0.31,0.928,0.482,1.32,-0.0134,1.12,1.11,1.2,0.552,0.924,1.03,0.363,-1.18,0.849,1.14,-0.968 (inactive)
O=C1O[C@@H](c2ccccc2)[C@@H](c2ccccc2)N2[C@@H](c3ccc(OCCO)cc3)[C@]3(C(=O)Nc4ccc(C#CC5(O)CCCCCC5)cc43)[C@@H](C(=O)NC[C@H](O)c3ccccc3)[C@H]12,0.879,-0.363 (inactive),0.158,0.0278,0.695,1.56,2.16,1.32,0.127,1.17,2.14,1.08,0.745,0.407,1.23,0.505,-0.482,0.783,1.09,-1.77 (inactive)
CC(=O)OC(C/C=C\B1OC(C)(C)C(C)(C)O1)c1ccccc1 (stereo not given),-0.274,-0.806 (inactive),-0.146,-0.166,-0.411,-0.279,-0.0949,0.0684,1.09,-0.923,-0.0541,-0.373,-0.379,0.221,0.0255,-0.377,1.45,-0.0863,-0.405,-1.54 (inactive)
